Data reported in PubChem BioAssay AID588847 (Broad Institute, 2011).
Results with a measured potency or affinity are listed apart. Activity calls are given as the source filed them.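 How the source made its calls: active means compounds lowering luciferase light with a fitted half-maximal dose at most twice the top tested dose; inconclusive means flat fit inhibiting 30 to 70%, or unreliable fit; inactive means the rest.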

Target: Luciferin 4-monooxygenase (Photuris pensylvanica) (UniProt Q27757)
Assay: inhibition of Cell Titer Glo luciferase signal – biochemical, luminescence, cherry-picks, counter-screen for HSF-1 reporter inhibitor project, dose response (AID 588847)
Conditions: ATP; series mostly up to 26 µM

Luciferin 4-monooxygenase (Photuris pensylvanica), sequence (Q27757 whole entry, looked up): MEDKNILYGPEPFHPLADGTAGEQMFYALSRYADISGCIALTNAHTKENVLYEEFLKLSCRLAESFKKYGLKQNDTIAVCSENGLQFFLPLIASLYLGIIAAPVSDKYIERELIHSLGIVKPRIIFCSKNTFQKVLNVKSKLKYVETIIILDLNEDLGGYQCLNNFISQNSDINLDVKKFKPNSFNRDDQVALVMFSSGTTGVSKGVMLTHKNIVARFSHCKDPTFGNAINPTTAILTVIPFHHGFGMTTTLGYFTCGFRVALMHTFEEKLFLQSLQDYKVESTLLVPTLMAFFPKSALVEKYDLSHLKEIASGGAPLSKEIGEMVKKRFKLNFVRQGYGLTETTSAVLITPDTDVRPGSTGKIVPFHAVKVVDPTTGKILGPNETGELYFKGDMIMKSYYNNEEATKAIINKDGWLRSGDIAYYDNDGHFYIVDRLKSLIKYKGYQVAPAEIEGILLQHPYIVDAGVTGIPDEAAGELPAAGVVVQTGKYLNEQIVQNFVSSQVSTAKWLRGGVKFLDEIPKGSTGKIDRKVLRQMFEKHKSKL

Structure (SMILES) | outcome
COC(=O)c1ccccc1NC(=O)c1ccc(-c2ccc(Br)cc2)o1 | inactive
O=C(Nc1ccc(F)cc1F)c1cc2nc3c(c(C(F)(F)F)n2n1)CCCC3 | inactive
Cc1ccc(C(=O)Nc2sc(C)c(-c3ccccc3)c2C(N)=O)cc1[N+](=O)[O-] | inactive
COc1cc([C@@H]2c3cc4c(cc3[C@H](O)[C@H]3COC(=O)[C@H]23)OCO4)cc(OC)c1OC | inactive
O=[N+]([O-])c1nn(-c2ccc3c(c2)OCCO3)n(O)c1=Nc1ccccc1 | inactive
CC(=O)OCC(=O)[C@@]12OC(C)(C)O[C@@H]1CC1C3C[C@H](F)C4=CC(=O)C=CC4(C)[C@@]3(F)C(O)CC12C (stereo partly drawn) | inactive
CC(=O)[C@@]1(O)C(C)CC2C3C=C(C)C4=Cc5c(cnn5-c5ccccc5)C[C@]4(C)C3C(O)C[C@@]21C (stereo partly drawn) | inactive
Cc1nc(SCC(=O)Nc2nc3ccccc3s2)c(C#N)c(C)c1C | inactive
